# Assay outcomes deposited in PubChem by National Center for Advancing Translational Sciences (NCATS).
# Epigenetic derep = epigenetic control regulation, reporter derepression. 0.2% of 280,000 active. murine LDR cells, GFP reporter derepression, 30 h. Potency, µM (titrated, usually from 53.9 µM), without a hit: at the top dose GFP activation, hits mostly activators; further: % of control where 0% means no effect; nearly all actives have a fitted effect of over 60% in size
#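 In this reporter-derepression format, murine cells bearing a silenced integrated CMV-GFP locus incubate with test compound (30 h, 37 C), then are washed and imaged; fluorescent objects of 20–120 um count as induced cells.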
# HTT ATP protect = cytoprotection in Huntington HTT-Q103 PC12 cell model | PC12 HTT-Q103 induced, cytoprotection, ATP luminescence, 40 h | Potency, µM (titrated, usually from 56.4 µM), for the others: cytoprotection (ATP increase), actives largely listed as activators | 0.14% of 230,000 active | AID 1471; further: % of control where 0% means no effect; nearly all actives have a fitted effect of over 45% in size
#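 Stable PC12 Q103-GFP cells in serum-supplemented, phenol red-free DMEM; induction by tebufenozide at 100 nM final; compound dose series; cell viability quantified luminescently from ATP.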
# HttQ103 aggreg = inhibitors of mutant huntingtin aggregate formation in PC12 cells; PC12 HttQ103-GFP aggregates, Acumen cytometry, 40 h; Potency, µM (top dose mostly 46.1 µM), without a hit: at the highest dose activity change, negative = inhibition, hits mostly inhibitors; 1.1% of 220,000 active; further: on the % scale 0 is the no-effect control and ±100 the full control effect; nearly all actives have a fitted effect of over 60% in size
#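 Aggregates are detected as GFP objects 1–25 µm with signal 6 STDEV over background in lysates of induced PC12 cells. These carry Huntingtin exon 1 with 103 glutamines fused to GFP under an ecdysone promoter; compounds titrated.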
# TSG101-PTAP inh = blocks PTAP/TSG101 interaction to inhibit HIV-1 budding | Potency, µM (titrated, usually from 115 µM), inactives show at the highest dose activity change, negative = inhibition, most hits filed as inhibitors | 340,000 tested, under 10 active | Fluorescence polarization, FITC-PTAP peptide / Tsg101 binding | Q99816; active means well fitted inhibition curve with a large enough effect in the main read-out, with a control signal flat, not every such curve was filed as active; inconclusive means small, poorly fitted or top-dose-only effect, or effect the other way, or a change in a side signal; inactive means no such curve, though single readings can be large or run the other way; further: % of control where 0% means no effect
#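 FP read-out: FITC-PTAP peptide, 50 nM final, binding Tsg101 binding domain, 10 uM final; 20 min, r.t.; 10 mM HEPES pH 7.5, 0.15 M NaCl, 0.01% Tween 20, 3 mM EDTA, 0.1 mM TCEP.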
# Apoferritin bind = binds horse apoferritin like a general anesthetic; P02791; apoferritin/1-aminoanthracene competitive binding, fluorescence; Potency, µM (doses to about 77.5 µM), for inactives: at the highest dose activity change, negative = displacement, usual class: inhibitors; 0.074% of 350,000 active; AID 485281; further: on the % scale 0 is the no-effect control and ±100 the full control effect; nearly all actives have a fitted effect of over 20% in size
# Target sequence (P02791 2-175 limits assumed): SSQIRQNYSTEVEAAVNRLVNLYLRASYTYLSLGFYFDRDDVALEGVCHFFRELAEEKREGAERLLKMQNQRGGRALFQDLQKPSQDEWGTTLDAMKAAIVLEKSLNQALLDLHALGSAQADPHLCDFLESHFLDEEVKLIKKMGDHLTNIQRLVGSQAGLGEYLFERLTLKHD
#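 Apoferritin-based anesthetic binding model; compound displacement of fluorescent 1-AMA measured as endpoint fluorescence after 10 minutes at room temperature, scaled to free-ligand and complex controls.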
# PINK1 modulator = PINK1 expression modulation | PINK1 immunofluorescence, high-content cytometry, 24 h | 0.2% of 410,000 active | Potency, µM (doses to about 76.6 µM), inactives show at the highest dose activation (PINK1 increase), most hits filed as activators; active means well fitted activation curve with a large enough effect; inconclusive means small, poorly fitted or top-dose-only effect; cell line not stated here; further: % of control where 0% means no effect; nearly all actives have a fitted effect of over 65% in size
#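 PINK1 protein level read as immunofluorescence by microplate cytometer in a fixed, stained stable cell line after 24 h exposure to five compound concentrations, with CCCP as control.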
# Active calls of the source: *; ? = inconclusive; . = not tested or not shown; [ ] = another dose, or the depositor's remark. Only a selection was taken, and hits are over-represented in it overall. Unless noted, the call rests on the fitted dose curve; in most records, active means well fitted curve in the direction sought with a large enough effect; inconclusive means small, poorly fitted or top-dose-only effect, or another doubt; inactive means no such curve, though single readings can be large; an effect the other way counts as inactive or inconclusive. Potency means the concentration at half of the fitted maximal effect.
SMILES,Epigenetic derep,HTT ATP protect,HttQ103 aggreg,TSG101-PTAP inh,Apoferritin bind,PINK1 modulator
N#C/C(=N\Nc1ccccc1Cl)C(=O)c1ccccc1,0%,-93%,?,0%,-13%,?
O=[N+]([O-])c1ccc(C2=NN(c3ccccc3)C(c3ccco3)C2)cc1 (centres undefined),2µM*,0%[10 µM],30%[9.22 µM],17%,-11%,?
C=CCc1cccc(/C=N/n2cnnc2)c1O,-6%,-5%[10 µM],-19%,-9%,3%,-3%
Cc1ccc(CSc2nc3cccnc3n2Cc2nc(-c3ccccc3F)oc2C)cc1,-1%,.,.,.,-20%,3%
O=C(c1ccc(S(=O)(=O)Cc2ccccc2Cl)c([N+](=O)[O-])c1)N1CCN(c2ccccn2)CC1,4%,-202%,16µM*,2%,-15%,0%
COc1cc(OC)c(CN2CCOc3ccc(CN4CCC(O)CC4)cc3C2)c(OC)c1,.,.,.,.,.,0%
COc1cccc2c1C(=O)/C(=C\c1ccc(N(C)C)cc1)C2,.,.,.,.,.,9%
O=S(=O)(O)c1cc(O)c2c(O)c(N=Nc3cc(Cl)ccc3O)c(S(=O)(=O)O)cc2c1,.,.,.,?,5%,0%
O=c1c2c3nc4ccccc4nc3n(/N=C/c3ccncc3)c2ncn1-c1ccccc1,2%,-3%[10 µM],-12%[9.22 µM],-3%,-7%,5%
Cc1c(C(=O)NCc2ccccc2)oc2ccc(S(=O)(=O)N3CCCC3)cc12,1%,-18%,-17%,-2%,?,1%
COc1ccc(CCn2c3c(c(=O)[nH]c2=S)CN(CC(C)C)CN3)cc1OC,.,.,.,.,.,3%
Cc1cc(C)n(-c2ccc(N3CCOCC3)nn2)n1,-1%,-6%[1.9 µM],?,-11%,9%,-2%
COc1cccc2c1C(=O)c1c(O)c3c(c(O)c1C2=O)C[C@@](O)(C(=O)CO)C[C@@H]3O[C@H]1C[C@H](N)[C@@H](O)[C@H](C)O1,.,.,.,?,.,-1%
O=C(c1ccc(Cl)c([N+](=O)[O-])c1)N1CCN(c2ccccn2)CC1,1%,14%[0.074 µM],-17%,-2%,0%,-3%
[O-][n+]1onc2c1CCc1c-2nn(-c2ccccc2Cl)[n+]1[O-],0%,-62%,11µM*,-6%,-14%,-2%[38.3 µM]
CCC(C(=O)NNC(=O)c1cnccn1)c1ccccc1 (centres undefined),-3%,2%[10 µM],7.9µM*,-1%,1%,3%
CCCSc1nsc(NC(=O)C(c2ccccc2)c2ccccc2)n1,12%,-77%[10 µM],5µM*,1%,29%,?
Cc1cccc(C(=O)CC(=O)c2cc(Cl)ccc2O)c1,5%,-45%,13µM*,-4%,-10%,3%
Cc1ccccc1-c1nc(CN2CCC(C(=O)NCc3ccccc3Cl)CC2)c(C)o1,-1%,.,.,.,-1%,0%
Nc1cccc(Oc2ccc3c(c2)C(=O)N(CCO)C3=O)c1,.,.,.,0%,.,1%
Cn1cc(-c2nc3cnc(N4CCNCC4)nc3n(Cc3ccc(F)cc3)c2=O)c2ccccc21,.,-67%,.,.,.,-1%
Cc1ccc(-n2c(-c3ccc(Cl)cc3)c[n+]3c2CCC3)cc1,0%,-6%[10 µM],-21%[9.22 µM],-1%,-10%,1%
Cc1occc1C(=O)Nc1cccc(-c2nc(CNC(=O)c3cccc(C#CC(C)(C)O)c3)c(C)o2)c1,.,.,.,.,.,3%
Cc1nn(-c2ccccc2)c(N2CCCC2)c1/C=N/NC(=O)c1cc2ccccc2cc1O,-1%,-17%[10 µM],-7%,0%,33%,16µM*
CC(NC(=O)Cn1nc(-c2ccccc2)c2ccccc2c1=O)c1ccccc1 (centres undefined),-1%,-21%,16%,-2%,14µM*,-1%
COC(=O)c1c(N)c(C#N)c2n1CCCCC2,0%,-10%,-4%,1%,-10%,8.9µM*
CC(CC(=O)Nc1ncc([N+](=O)[O-])s1)c1ccccc1 (centres undefined),0%,1%[10 µM],2%[9.22 µM],-2%,35µM*,?
COc1cccc(N2CCN(c3ncnc4c3[nH]c3ccccc34)CC2C)c1 (centres undefined),-2%,-8%[10 µM],11µM*,.,6%,.
COc1ccc2cc3c(N)nn(C(=O)c4cccc(F)c4)c3nc2c1,0%,-22%[10 µM],1µM*,2%,1%,0%
